# Experimental data taken from the supplement of paper PMC9948646.
# Values without a mark were called inactive.
# Test system: gramicidin D channels in DC22:1PC lipid vesicles (bilayer-modifying potency)
# Test: initial Tl+ fluorescence quench rate relative to no-drug control (NormRate, gramicidin monomer-dimer shift) (ratio (fold of control)); higher = stronger bilayer-modifying effect (equilibrium shifted toward conducting dimers), active = 1.5 or more
# Settings: 10 µM; lipid concentration 50 µM; temperature: 25 °C
# Experimental: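 Stopped-flow fluorescence quench assay: ANTS-loaded DC22:1PC large unilamellar vesicles doped with gramicidin D (1:2000), 50 µM lipid, equilibrated 10 min with 10 µM drug (0.1% DMSO), mixed with Tl+ quench buffer at 25°C. Initial quench rate (Tl+ influx) was fitted with a modified stretched exponential and normalised to the no-drug control rate (NormRate); duplicates from two independent LUV preparations (triplicates for 7 drugs).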
row,Structure (SMILES),initial Tl+ fluorescence quench rate
1,Cc1nc(-c2ccccn2)nc(N2CC[C@@H](Cc3ccccc3)C2)c1Cl,3.57 (active)
2,NCCN(C(=O)c1ccc(Cl)cc1Cl)c1ccc(OCc2ccc(Cl)cc2)cc1,5.93 (active)
3,Cc1cc2nc(NC(=O)C(C)(C)C)nc(Cl)c2n1Cc1ccc(Cl)cc1,1.77 (active)
4,Nc1ncc(-c2ccc(C(F)(F)F)nc2)cc1-c1ccc(C(F)(F)F)nc1,1.08
5,COc1ccc2nccc(NC(=O)C3CCN(CCc4ccc(Cl)cc4)CC3)c2n1,1.09
6,[H]/N=C(\N)c1ccc(OCCCCCOc2ccc(/C(N)=N\[H])cc2)cc1,1.02
7,COC(=O)c1c(NC(=O)c2c(F)c(F)c(F)c(F)c2F)sc2c1CCCCC2,1.72 (active)
8,c1ccc(Oc2ccc(-c3cncc(-c4ccc5[nH]ccc5c4)n3)cc2)cc1,1.69 (active)
9,FC(F)(F)c1nnc2ccc(Cl)nn12,1.02
10,Nc1ccc2ncnc(Nc3ccc(OCc4cccc(F)c4)c(Cl)c3)c2c1,2.58 (active)
11,O=C(NCc1ccoc1)N1CCN(Cc2ccc3c(c2)OCO3)CC1,1.11
12,c1ccc(C[C@@H]2CN(c3nccc(Oc4ccc(-n5ccnc5)cc4)n3)CCN2)cc1,1.26
13,c1ccc(Oc2ccc(-c3cc(N4CCOCC4)[nH]n3)cc2)cc1,2.4 (active)
14,CCCn1nnc(NC(=O)COc2ccc(C3CCCCC3)cc2)n1,2.51 (active)
15,NC(=O)c1cc(Br)ccc1OCCOc1ccccc1,1.21
16,NCCC[C@](N)(C(=O)O)C(F)F,1.07
17,COc1ccc(C2=NN(C3CCCCCC3)C(=O)[C@@H]3CC=CC[C@H]23)cc1OCCCCOc1ccc(-c2nn[nH]n2)cc1,8.03 (active)
18,COc1ccc(-c2cnc3ccc(N4CCCC4)nn23)cc1OC,2.31 (active)
19,CC(C)(C)OC(=O)N1CCC(Cn2nc(-c3cnc4ccccc4c3)c3c(N)ncnc32)CC1,1.57 (active)

row,Structure (SMILES),initial Tl+ fluorescence quench rate
1,COc1ccc(C2=NN(C3CCCCCC3)C(=O)C2(C)C)cc1OCCCCOc1ccc(-c2nn[nH]n2)cc1,9.05 (active)
2,Cc1cc(C(=O)Nc2cnn(Cc3ccc(Cl)cc3Cl)c2)no1,1.1
3,Cc1ccccc1C(=O)N1N=C(Nc2ccccc2)SC1(C)C,2.12 (active)
4,CN1CCC[C@H]1CCO[C@](C)(c1ccccc1)c1ccc(Cl)cc1,2.33 (active)
5,Cc1nnc(NCc2cccc(Cl)c2)c2ccccc12,1.05
6,O=C(Nc1nc(-c2ccccn2)cs1)c1cncn1-c1ccccc1,1.1
7,Cc1ccc(S(=O)(=O)n2cc(-c3ccnc(N)c3)c3cc(Br)cnc32)cc1,2.5 (active)
8,CNc1nnc(Sc2cnn(-c3ccccc3)c(=O)c2Cl)s1,1.04
9,Cc1cnc(CCNC(=O)c2cc(-c3ccc(Cl)cc3)cs2)[nH]1,1.34
10,COc1ccc(N(CCc2cccc(C)n2)C(=O)C2CCCCC2)cc1,1.41
11,COc1cc(C2=NCCN2)cc2cc(-c3ccc(C4=NCCN4)cc3)oc12,1.1
12,CO[C@@H](C(=O)N1Cc2[nH]nc(NC(=O)c3ccc(N4CCN(C)CC4)cc3)c2C1)c1ccccc1,1.2
13,O=C(NCc1ccco1)N1CCN(Cc2ccc(Cl)s2)CC1,1.03
14,COc1cc(Br)cc2cc(C(=O)Nc3cccc(C(F)(F)F)c3)c(=O)oc12,1.05
15,CCc1nc2ccc(C(=O)NCc3ccc4c(c3)OCO4)cn2c1N(C)Cc1cccs1,2.01 (active)
16,Cc1cccc(-c2nc(Nc3ccncn3)c3sccc3n2)n1,1.81 (active)
17,O=C(Nc1ccnc(-c2cccnc2)n1)c1cc(C(F)(F)F)cc(C(F)(F)F)c1,1.2
18,COc1cccc(-n2nnnc2S(=O)(=O)Cc2ccccc2)c1,1.07
